Data taken from PubChem BioAssay (NCATS).
Inconclusive results are not listed. The source made the active and inactive calls. Calls follow the shape of the dose curve; as a rule, active = well fitted curve in the direction sought with a large enough effect; inconclusive = small, poorly fitted or top-dose-only effect, or another doubt; inactive = no such curve, though single readings can be large; an effect the other way counts as inactive or inconclusive.

What was measured:
C33A = assay: Primary qHTS to identify gynecologic anti-cancer compounds using libraries of approved drugs and bioactive compounds (AID 1345084); details: Gynecologic cancer cell panel viability, ATPlite luminescence, 48 h; series mostly up to 57.5 µM; also: nearly all actives have a fitted effect of over 55% in size
Procedure, shortened: (§1)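 Luminescence from the ATPlite ATP-monitoring reagent indicates viable cell number; lower signal means cytotoxicity. Cells received compound 16 h after seeding and were exposed for 48 h across five concentrations.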

CAOV3 = assay: as above; details: Gynecologic cancer cell panel viability, ATPlite luminescence, 48 h; series mostly up to 57.5 µM
Procedure, shortened: as §1

Es-2 = assay: as above; details: Gynecologic cancer cell panel viability, ATPlite luminescence, 48 h; series mostly up to 57.5 µM
Procedure, shortened: as §1

HeLa = assay: as above; details: Gynecologic cancer cell panel viability, ATPlite luminescence, 48 h; series mostly up to 57.5 µM
Procedure, shortened: as §1

JEG-3 = assay: as above; details: Gynecologic cancer cell panel viability, ATPlite luminescence, 48 h; series mostly up to 57.5 µM
Procedure, shortened: as §1

PA-1 = assay: as above; details: Gynecologic cancer cell panel viability, ATPlite luminescence, 48 h; series mostly up to 57.5 µM
Procedure, shortened: as §1

Tov-21-G = assay: as above; details: Gynecologic cancer cell panel viability, ATPlite luminescence, 48 h; series mostly up to 57.5 µM
Procedure, shortened: as §1

CASKI = assay: as above; details: Gynecologic cancer cell panel viability, ATPlite luminescence, 48 h; series mostly up to 57.5 µM
Procedure, shortened: as §1

Hek293T = assay: as above; details: Gynecologic cancer cell panel viability, ATPlite luminescence, 48 h, control line for the selectivity index; series mostly up to 57.5 µM
Procedure, shortened: as §1

SKOV3 = assay: as above; details: Gynecologic cancer cell panel viability, ATPlite luminescence, 48 h; series mostly up to 57.5 µM
Procedure, shortened: as §1

OV90 = assay: as above; details: Gynecologic cancer cell panel viability, ATPlite luminescence, 48 h; series mostly up to 57.5 µM
Procedure, shortened: as §1

MCC-26 = assay: qHTS assay to identify novel small-molecules to repurpose for Merkel cell carcinoma treatment (AID 1296009); details: MCC and control cell lines, CellTiter-Glo viability, 72 h; series mostly up to 46 µM; also: nearly all actives have a fitted effect of over 60% in size
Procedure, shortened: (§2)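 qHTS format: cells treated with library compounds in DMSO across 8 (NPC) or 11 (MIPE) concentrations. Readout after 72 hr at 37 degree celsius was CellTiter-Glo luminescence.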

MKL-2 = assay: as above; details: MCC and control cell lines, CellTiter-Glo viability, 72 h; series mostly up to 46 µM
Procedure, shortened: as §2

Measured: Potency

CN1CCCN(C(c2ccccc2)c2ccc(Cl)cc2)CC1 (centres undefined)
inactive: C33A | CAOV3 | Es-2 | HeLa | JEG-3 | PA-1 | Tov-21-G

O=C1NC(=O)/C(=C/c2ccc3c(c2)OC(F)(F)O3)S1
inactive: C33A | CAOV3 | CASKI | Hek293T | SKOV3 | Tov-21-G

Clc1ccc2c(c1)N=C(N1CCNCC1)c1ccccc1N2
not listed: SKOV3 | OV90 | MCC-26 | MKL-2
inactive: all other assays above

CC(NN)c1ccccc1 (centres undefined)
not listed: SKOV3 | MCC-26 | MKL-2
inactive: all other assays above

CCCCCC(=O)O[C@]1(C(C)=O)CC[C@H]2[C@@H]3CCC4=CC(=O)CC[C@]4(C)[C@H]3CC[C@@]21C
not listed: C33A | HeLa | Hek293T | SKOV3 | OV90
inactive: all other assays above

COc1ccc([C@@H]2Sc3ccccc3NC(=O)[C@@H]2O)cc1
not listed: PA-1 | Tov-21-G | Hek293T | SKOV3 | MCC-26
inactive: all other assays above

N#C/C(=C1/SC[C@@H](c2ccc(Cl)cc2Cl)S1)n1ccnc1
not listed: OV90 | MKL-2
inactive: all other assays above
